# Measurements published in PubChem BioAssay AID602312 (The Scripps Research Institute Molecular Screening Center, 2012).
# Activity calls are given as the source filed them.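 Rule for the calls: active = inhibition of at least 50% at 1 µM; inactive = inhibition below 50% at 1 µM.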
# Molecular target: sn-1-specific diacylglycerol lipase ABHD11 (Mus musculus) (UniProt Q8K4F5)
# Assay: mouse ABHD11 activity inhibitors in proteome – biochemical, competitive gel ABPP, set 2, selectivity assay for DAGLb inhibitor project, late-stage follow-up (AID 602312)
# sn-1-specific diacylglycerol lipase ABHD11 (Mus musculus), sequence (Q8K4F5 whole entry, looked up): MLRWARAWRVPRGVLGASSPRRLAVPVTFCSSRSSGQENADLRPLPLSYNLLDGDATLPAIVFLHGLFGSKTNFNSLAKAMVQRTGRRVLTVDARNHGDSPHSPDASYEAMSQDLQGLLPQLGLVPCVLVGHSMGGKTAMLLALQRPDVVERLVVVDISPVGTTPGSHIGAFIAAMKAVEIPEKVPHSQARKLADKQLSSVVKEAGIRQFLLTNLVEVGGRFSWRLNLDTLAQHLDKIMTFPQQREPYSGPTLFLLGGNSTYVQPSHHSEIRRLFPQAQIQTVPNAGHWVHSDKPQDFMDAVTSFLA
smiles,measurement,value
COc1ccc(-c2ccc(-c3cn(C(=O)N4CCCCC4c4ccccc4)nn3)cc2)cc1 (stereo unspecified),outcome,inactive
